Screening data from PubChem BioAssay.
Shown are actives, neighbours in structure and some others; about 10% of the full set was active somewhere.
Lamin A splicing: changes lamin A minigene splicing in HeLa cells; 200,000 compounds, 0.01% hits; HeLa LMNA splicing GFP/RFP minigene ratio, 48 h; Potency, µM (doses to about 46.1 µM), actives largely listed as inhibitors; active = well fitted inhibition curve with a large enough effect in the signal ratio, with a control signal flat, not every such curve was filed as active; inconclusive = small, poorly fitted or top-dose-only effect, or effect the other way, or a change in a side signal; the % refers to the signal ratio
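S3 HeLa stable clones carrying a lamin A-EGFP splicing minigene plus DsRed2 were seeded at 600 cells/well in Opti-MEM with 2% FBS, pin-dosed and incubated 48 h at 37°C. Acumen cytometry (488 nm) gave the GFP/RFP total-intensity ratio.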
KinaseGlo FLuc: Kinase-Glo luciferase inhibition (counter-screen); Q27757; 200,000 compounds, 0.28% hits; Potency, µM (titrated, usually from 38.3 µM), hits mostly inhibitors; Kinase-Glo luciferase, ATP luminescence, 8 min; AID 1379; active = well fitted inhibition curve with a large enough effect; inconclusive = small, poorly fitted or top-dose-only effect; also: nearly all actives have a fitted effect of over 60% in size
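Inhibition of Kinase-Glo luciferase light generation was assessed at 10 uM ATP in pH 7.2 imidazole buffer, with luminescence measured after eight minutes at ambient temperature.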
PNC inhibitor: inhibitors of perinucleolar compartment assembly | AID 2417 | PC3M PTB-GFP, PNC prevalence imaging, 16 h; hits give low values | 140,000 compounds, 3.1% hits | activity change (PNC), negative = inhibition, % at 10 µM;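 active = readout at or below -70, meaning at least 70% loss of cells showing the perinucleolar compartment, a nuclear body marking cancer cells; inconclusive = readout between -30 and a set limit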
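Read-out is percentage of cells bearing a perinucleolar compartment, from automated 20x imaging of fixed, Hoechst-stained PC3M PTB-GFP cells. Cells were seeded 4 h, then exposed 16 h to compound (23 nl of library stock) in duplicate plates.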
ALDH1A1 inh: inhibitors of human aldehyde dehydrogenase 1A1. 220,000 compounds, 7.3% hits. Potency, µM (top dose mostly 75.3 µM), actives largely listed as inhibitors. Purified ALDH1A1, NADH fluorescence, propionaldehyde substrate. P00352. AID 1030
Target sequence (P00352 whole entry, looked up): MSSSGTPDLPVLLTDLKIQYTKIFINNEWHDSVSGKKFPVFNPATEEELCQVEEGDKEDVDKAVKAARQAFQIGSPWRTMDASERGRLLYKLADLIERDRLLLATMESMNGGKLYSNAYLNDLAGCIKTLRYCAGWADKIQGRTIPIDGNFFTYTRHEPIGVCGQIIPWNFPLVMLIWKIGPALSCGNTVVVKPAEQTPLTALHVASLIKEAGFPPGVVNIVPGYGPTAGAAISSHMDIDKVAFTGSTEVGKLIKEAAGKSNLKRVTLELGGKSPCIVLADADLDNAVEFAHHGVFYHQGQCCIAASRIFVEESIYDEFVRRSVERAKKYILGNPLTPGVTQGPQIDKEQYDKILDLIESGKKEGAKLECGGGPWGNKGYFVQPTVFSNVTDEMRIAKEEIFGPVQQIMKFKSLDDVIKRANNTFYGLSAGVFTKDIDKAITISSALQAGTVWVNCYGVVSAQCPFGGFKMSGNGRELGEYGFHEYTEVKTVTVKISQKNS
HPGD block: HPGD (human) dehydrogenase inhibition; P15428; purified HPGD, NADH fluorescence kinetic, PGE2 substrate; Potency, µM, most hits filed as inhibitors; 150,000 compounds, 4.3% hits; AID 894
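NADH formation kinetics: reaction with 30 uM PGE2 and 1 mM NAD+ (final), 20 nM enzyme, Tris-HCl pH 8 with Tween 20, after 15 min compound preincubation at room temperature. Fluorescence change, last versus first of five reads.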
Each line names hits and unclear results; the compound was inactive in the other large screens; ! = not active in a repeat. Unless noted, calls follow the shape of the dose curve; as a rule, active = well fitted inhibition curve with a large enough effect (not every such curve was filed as active); inconclusive = small, poorly fitted or top-dose-only effect, or another doubt; inactive = no such curve, though single readings can be large or run the other way.

O=C(c1cccc(F)c1)N1CCCN(C(=O)c2cccc(F)c2)CC1	none
CC(=O)Nc1c(C)nn(-c2ccccc2)c1N1CCC(C(=O)Nc2ccc(F)cc2Cl)CC1	none (no result: KinaseGlo FLuc, PNC inhibitor, ALDH1A1 inh, HPGD block)
CCCCOc1ccc(C(=O)C(CN2CCOCC2)c2ccccc2)cc1 (stereo not given)	Lamin A splicing inconclusive, PNC inhibitor inconclusive
CC(C)C(=O)c1cn(CC(=O)NCc2ccco2)c2ccccc12	PNC inhibitor -100
CSc1nc2ccc(S(=O)(=O)NC3CCCCC3)cc2s1	Lamin A splicing inconclusive, ALDH1A1 inh inconclusive, HPGD block 16µM
Cn1c(C(=O)OCC(=O)NCc2ccco2)cc2sccc21	ALDH1A1 inh inconclusive, HPGD block inconclusive
CC(C)c1ccccc1S(=O)c1ccccc1C(C)(C)O (stereo not given)	none (no result: Lamin A splicing, PNC inhibitor)
O=C1C2C3C=CC(CO)(O3)C2C(=O)N1c1ccccc1-c1ccccc1 (stereo not given)	ALDH1A1 inh 1.12µM, HPGD block 7.94µM
C(#Cc1ccc(C#CCN2CCCC2)cc1)CN1CCCC1	Lamin A splicing inconclusive, PNC inhibitor -90
CCCCc1ccc(-c2csc(/C(C#N)=C/c3ccc(C)o3)n2)cc1	none
CC(=O)N1CCN(C(=O)COc2ccccc2C(=O)Nc2ccccc2)CC1	none (no result: PNC inhibitor, HPGD block)
CN1CC=C2C(C#N)=C(N)C(C#N)(C#N)C(Cc3ccccc3)C2C1 (stereo not given)	PNC inhibitor -119, ALDH1A1 inh inconclusive, HPGD block inconclusive
O=C(CSc1nnc(NC2CCCCC2)s1)Nc1ccc(N2CCOCC2)cc1	ALDH1A1 inh inconclusive
Cc1cc(NC(=O)CSc2cn(CCNC(=O)c3ccc(F)cc3)c3ccccc23)no1	Lamin A splicing inconclusive, ALDH1A1 inh inconclusive
CCCSCCCNC(=O)c1ccc2c(c1)nc1n2CCCCC1	none (no result: KinaseGlo FLuc, PNC inhibitor, ALDH1A1 inh, HPGD block)
CC1(C)CC(=O)C(CC2=C(O)CC(C)(C)CC2=O)C(=O)C1	ALDH1A1 inh 11.2µM
CCOC(=O)C1=C(C)Nc2ccccc2N=C1NC(=O)C(c1ccccc1)c1ccccc1	ALDH1A1 inh 0.14µM (no result: Lamin A splicing, PNC inhibitor, HPGD block)
Cc1cc2oc(C(=O)Nc3cccc(-c4nc5ccccc5o4)c3)c(C)c2cc1Cl	none (no result: KinaseGlo FLuc, PNC inhibitor, ALDH1A1 inh, HPGD block)
CC(C)C(OC(=O)c1cc2occc2n1C)C(=O)NCc1ccc2c(c1)OCO2 (stereo not given)	Lamin A splicing inconclusive, ALDH1A1 inh inconclusive, HPGD block 13µM
Cc1[nH][nH]c(=O)c1C(c1ccccc1[N+](=O)[O-])C(C#N)C#N (stereo not given)	ALDH1A1 inh inconclusive (no result: PNC inhibitor, HPGD block)
O=C1ON=C(c2ccccc2)/C1=C/c1cccnc1	none (no result: PNC inhibitor, HPGD block)
O=C(Cc1ccc(-c2ccccc2)cc1)NCCS(=O)(=O)N1CCN(c2cccc(Cl)c2)CC1	none (no result: KinaseGlo FLuc, PNC inhibitor, ALDH1A1 inh, HPGD block)
O=C1CCCCCN1CP(=O)(O)CCc1ccccc1	none
COc1ccccc1NC(=O)CN1C(=O)C2(OCCCO2)c2ccccc21	ALDH1A1 inh 22µM
Cc1ccccc1-c1nnc(SCc2ccccc2)o1	PNC inhibitor inconclusive, HPGD block 22.4µM
Cc1c(C(=O)OCC2CCCO2)[nH]c2c1C(=O)CC(c1ccc(N(C)C)cc1)C2 (stereo not given)	Lamin A splicing inconclusive, ALDH1A1 inh 11µM
CCOc1ccccc1NC=C1C(=O)OC2(CCCCC2)OC1=O	ALDH1A1 inh 0.71µM
C[C@@]12CCC[C@H]1C1CC[C@H]3C[C@H](O)CC[C@]3(C)C1CC2 (stereo not given in full)	none (no result: Lamin A splicing, KinaseGlo FLuc, PNC inhibitor, HPGD block)
COc1cc([C@@H]2c3cc4c(cc3C(OC3OC5COC(C)OC5C(O)C3O)C3COC(=O)[C@@H]32)OCO4)cc(OC)c1O (stereo not given in full)	none (no result: Lamin A splicing, PNC inhibitor)
Cc1c(C(=O)O)c(-c2ccccc2)nn1-c1ccccc1	PNC inhibitor inconclusive
CCOc1cc(C2C(C#N)=C(N)SC(N)=C2C#N)ccc1OCCN1CCOCC1	PNC inhibitor inconclusive, ALDH1A1 inh 7.9µM, HPGD block 22µM
CCOc1cccc(/C(O)=C2/C(=O)C(=O)N(CCOC)C2c2ccco2)c1 (stereo not given)	ALDH1A1 inh 25µM
COc1ccc(C(=O)NCCn2cc(SCC(=O)NCc3ccco3)c3ccccc32)cc1	Lamin A splicing inconclusive, ALDH1A1 inh 25µM
CCCn1c2ccc(F)cc2c2nnc(NN)nc21	Lamin A splicing inconclusive, ALDH1A1 inh 4.5µM (no result: PNC inhibitor, HPGD block)
Oc1c(Cl)cc(Cl)cc1Sc1cc(Cl)cc(Cl)c1O	Lamin A splicing inconclusive, ALDH1A1 inh 24µM!, HPGD block 32µM!
COCCCn1c(SCc2nnc(-c3ccc(OC)c(OC)c3)o2)nc2ccccc2c1=O	Lamin A splicing inconclusive, PNC inhibitor -100, HPGD block 20µM
